# Shown are actives, neighbours in structure and some others; about 12% of the full set was active somewhere.
# USP30 inh: human USP30 deubiquitinase inhibition | Q70CQ3 | purified USP30, Ub-rhodamine cleavage fluorescence | inhibition, % at 25 µM | hit rate 5.3% among 47,000 | AID 1645860
# USP17 block: inhibitors of human USP17 deubiquitinase | A8MUK1 | purified USP17, Ub-rhodamine cleavage fluorescence, 3 h | inhibition, % at 50 µM | hit rate 6.5% among 47,000
# Target sequence (A8MUK1 whole entry, looked up): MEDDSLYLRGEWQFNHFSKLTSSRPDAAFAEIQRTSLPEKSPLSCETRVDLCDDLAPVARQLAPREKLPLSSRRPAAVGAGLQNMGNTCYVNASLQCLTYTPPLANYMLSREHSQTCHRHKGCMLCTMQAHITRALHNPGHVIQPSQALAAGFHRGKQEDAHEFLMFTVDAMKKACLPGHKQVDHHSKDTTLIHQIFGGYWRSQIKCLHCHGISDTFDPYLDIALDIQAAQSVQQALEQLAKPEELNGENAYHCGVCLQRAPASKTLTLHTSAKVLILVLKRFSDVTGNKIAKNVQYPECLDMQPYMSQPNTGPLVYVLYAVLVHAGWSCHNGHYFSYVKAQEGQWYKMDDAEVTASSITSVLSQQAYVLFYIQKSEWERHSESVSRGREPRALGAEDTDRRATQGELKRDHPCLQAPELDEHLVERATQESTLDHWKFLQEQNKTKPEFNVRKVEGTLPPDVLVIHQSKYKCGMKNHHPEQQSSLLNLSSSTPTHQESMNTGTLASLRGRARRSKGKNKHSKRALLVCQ
# USP8 block: inhibitors of human USP8 deubiquitinase; P40818; purified USP8, Ub-rhodamine cleavage fluorescence, 30 min; inhibition, % at 20 µM; hit rate 4.2% among 47,000; AID 1645853
# A number is an active result; – = inactive; · = no result given. Cut-off read from the data, not from the text of the source: active = inhibition above about 30%; inactive = the rest.
SMILES,USP30 inh,USP17 block,USP8 block
Cc1nn(-c2ccc(F)cc2)cc1-c1noc(C(=O)NCC2CCCO2)n1 (stereo unspecified),–,–,–
Cc1cccc(-n2ccc3nc(N4CCc5ccccc5C4)ncc3c2=O)c1,–,–,–
Cc1ccc(C)c(NC(=O)Cn2ccc3ccn(C)c3c2=O)c1,–,46,–
O=C(Nc1ccccc1C(=O)N1CCN(Cc2ccncc2)CC1)c1ccc(Cl)cc1,–,–,–
Cn1cncc1CN1CCc2nc3cc(C(C)(C)C)[nH]n3c(=O)c2C1,–,–,–
O=C(Cn1c(=O)c2c(ncn2C2CCCC2)n(Cc2ccccc2)c1=O)NCc1ccccc1Cl,–,–,–
Cc1ccc(C(=O)[C@H]2C(/C=C/c3ccccc3)=NO[C@]23C(=O)Nc2ccccc23)cc1,–,–,–
Cc1cccc(-c2nnc(C3(c4ccc(F)cc4)CCOCC3)o2)c1,–,–,–
CS(=O)(=O)c1cccc(C(=O)Nc2sc3c(c2C(N)=O)CCCC3)c1,–,35.6,–
CCc1ncc(-c2c[nH]c3ccccc23)o1,–,–,–
CCc1noc(-c2ccc(-n3ncc(C(=O)N4CCC(C)CC4)c3C)nc2)n1,–,–,–
Cc1cccc(NC(=O)c2nc(N3CCSCC3)c3cnn(C)c3n2)c1,–,64.4,–
O=C1c2c(O)ccc(O)c2C2(Oc3cccc4cccc(c34)O2)C2OC12 (stereo unspecified),89,97,39
Cc1ccc(C(=O)[C@H]2C(c3ccccc3OCC#N)=NO[C@]23C(=O)Nc2ccccc23)cc1,–,42,–
Cn1c(C2CCN(C(=O)c3c(F)cccc3F)C2)nc2ccncc21 (stereo unspecified),–,·,–
Cc1nn(C)c(Cl)c1CN1CCC(C(=O)Nc2cccc(-c3cccc(F)c3)c2)CC1,–,–,–
COc1ccc(CNC(=O)CCCc2nnc3c(=O)n(-c4cc(C)cc(C)c4)ccn23)cc1,–,39,78
O=C(O)c1cccc2oc(-c3cccc4oc(-c5ccccc5O)nc34)nc12,–,46.4,–
CC(C)CCN1C(=O)C2C(C(=O)Nc3ccc(F)cc3)C3(C)C=CC2(O3)C1C(=O)NC1CCCCC1 (stereo unspecified),36,–,–
NS(=O)(=O)c1ccc(CCNC(=O)c2nc(-c3ccccc3)n(-c3ccccc3)n2)cc1,–,–,–
O=C1NC2(CCN(C(=O)c3ccccc3Cl)CC2)N=C1c1ccc(Cl)cc1,–,–,–
O=C(NC1CCCCC1)C(c1ccc(F)cc1)N(C(=O)CN1C(=O)c2ccccc2S1(=O)=O)c1ccccc1 (stereo unspecified),31,–,–
Cc1ccc(NC(=O)CCc2nc(CSc3nnc(-c4ccccc4)o3)no2)cc1,–,–,–
CCc1nn2c(CNC(=O)Cc3ccccc3F)c(C)nc2s1,–,–,–
Clc1ccc(-c2noc(-c3cccnc3N3CCOCC3)n2)cc1,·,–,–
SMILES,USP30 inh,USP17 block,USP8 block
O=C1C(NS(=O)(=O)Cc2cccc(F)c2)CCN1c1ccc(F)cc1 (stereo unspecified),–,43,–
O=C(Nc1ccc(-c2cnc(-c3ccc(NC(=O)c4ccccc4Cl)cc3)nc2)cc1)c1ccccc1Cl,–,–,–
Cc1cccc2[nH]c3c(N4CCN(c5cccc(C(F)(F)F)c5)CC4)ncnc3c12,–,–,–
CC1(C)Cc2c(c(N3CCOCC3)nc3sc4c(NCCO)ncnc4c23)CO1,–,–,–
CCC(C)c1ccc(O[C@@H]2O[C@@H]3COC(c4ccccc4)O[C@H]3[C@H](O)[C@H]2NC(C)=O)cc1 (stereo partly specified),82,40,–
COc1cccc(C2CC(=O)Nc3c2sc(C(=O)O)c3-c2ccc(C)cc2)c1 (stereo unspecified),30,–,–
CCOc1ccccc1NC(=O)C1(C)Cc2ccccc2C(=O)O1 (stereo unspecified),–,–,–
CCOC(=O)N1CCC(NC(=O)Cn2ccc3ccccc32)CC1,–,–,–
Cc1ccc(-c2csc(-c3nnn(-c4cccc(Cl)c4)c3N)n2)cc1,–,–,42
CCn1cc(-c2cc(C(=O)N3C[C@@H]4C[C@@]5(C)[C@H](CCCC[C@@H]35)N4C(C)=O)on2)cn1,–,–,–
O=C(CC1c2ncccc2C(=O)N1c1ccc(F)cc1)NCc1ccccc1 (stereo unspecified),–,–,–
O=c1c2ccccc2nc(N2CCN(Cc3ccccc3)CC2)n1-c1ccccc1,–,–,–
Cc1ccc(C(=O)Nc2ncnc3oc(-c4ccccc4)c(-c4ccccc4)c23)cc1,–,–,61
O=S(=O)(c1ccc(-c2ccco2)cc1)C1CCN(Cc2cccnc2)CC1,–,–,–
Cc1ccccc1-c1nc(CN(C)C(=O)Nc2cccc(C)c2C)c(C)o1,–,·,–
Cc1ccc2nc(N3CCN(C(=O)Cc4ccccc4)CC3)sc2c1,–,–,–
CCOc1ccc(C(=O)N2Cc3ccccc3CC2C(N)=O)cc1OC (stereo unspecified),–,–,–
CCCS(=O)(=O)N1CCOC2(CCCN(c3ncc(F)cn3)C2)C1 (stereo unspecified),–,–,–
CCOCCn1ccc2c(OCC(=O)Nc3ccc4c(c3)OCCO4)cccc2c1=O,84,66,–
N=C1C(c2nc3ccccc3s2)=C(O)CN1Cc1cccc(F)c1,–,–,–
COc1cc(C)ccc1OCC(=O)Nc1ccc(Oc2ccccc2)cc1,–,–,–
Cc1ccccc1NC(=O)NC1CCN(c2ccc(F)cc2)C1=O (stereo unspecified),–,–,–
O=C(NCc1cccc(Cl)c1)c1ccc(-c2nnc(-c3ccccc3)o2)cc1,–,50.3,93.3
COc1ccc(CN2CC[C@@H]3[C@H]2C(=O)NC[C@H](CCC(=O)Nc2ccccc2)N3C)cc1,–,–,–
CCn1c(CNc2ccc(C)cc2)nnc1SCC(=O)Nc1ccccc1Cl,–,–,–
SMILES,USP30 inh,USP17 block,USP8 block
O=c1[nH]c2ccccc2c(=O)n1CCc1nc(-c2ccc(F)cc2)no1,–,36,–
Cc1cccc(-n2ncc(C(=O)Nc3cccc(F)c3)c2-n2cccc2)c1,34,–,–
Cc1c(C)n(-c2ccccc2)c2ncn(CC(=O)NCc3ccc(F)cc3)c(=O)c12,40.5,–,–
Cc1nc(SCC(=O)Nc2ccc(Cl)c(Cl)c2)c2oc3ccccc3c2n1,–,–,–
CCOC(=O)N1CCN(S(=O)(=O)c2ccc(C(=O)Nc3ccccc3Oc3ccccc3)cc2)CC1,–,–,–
CCc1ccccc1NC(=O)CC(c1cccc(F)c1)n1cccc1 (stereo unspecified),–,–,–
O=S(=O)(NCc1cccs1)c1ccccc1F,–,–,–
Cc1ccc(C)c(C2CC(=O)Nc3c2c(C)nn3-c2nc3ccccc3s2)c1 (stereo unspecified),–,–,–
Cc1cc(C)cc(N(CCC(=O)Nc2ccccc2)S(=O)(=O)c2ccc3ccccc3c2)c1,–,–,–
NC(=O)c1nc(-c2cccnc2)nc2c1[nH]c(=O)n2-c1ccc2c(c1)OCO2,–,46,53
CCCNC(=O)CNc1cc(C)nc2nc(-c3cccnc3)nn12,–,–,–
CCN(CC)c1ccc2nnc(CCC(=O)NCc3ccc(F)cc3)n2n1,–,–,–
CCn1c(=O)c(C(=O)Nc2ccc(Br)c(C)c2)nc2ccccc21,40,–,–
O=C(NCc1ccccc1F)c1ccc(Cl)c(S(=O)(=O)N2CCCCC2)c1,–,–,–
CCc1ccc2[nH]c(=O)c(CN(CCCO)C(=O)Nc3cccc(Cl)c3)cc2c1,–,–,–
